# According to PubChem BioAssay:
# Active and inactive are the calls of the source.
# What was measured:
# [1] = tested on: Human papillomavirus type 1a protein E7 (residues 44-93); experiment: small molecules binding HPV E7 44-93 – biochemical, small-molecule microarray, residues 44-93, 635 nm fluorescence, primary screen (AID 1108); settings: fluorescence 635 nm, higher = more signal;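 note: E7 fragment applied at 1 µg/mL in TBST for 1 h at 4 C; score combines spot fluorescence with its signal to noise ratio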
# [2] = hepatitis C replication reporter changes, two-sided – Huh7 cells, luciferase reporter, HCV replication inhibitor project, primary screen (AID 1109); settings: Huh7 HCV replicon luciferase reporter, 48 h; higher = more signal;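 note: huh7 hepatoma cells harbouring a luciferase neomycin HCV replicon reporter; luciferase luminescence as measure of HCV replicon replication; test concentration not given here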
# [3] = molecular target: Left-right determination factor 2 (Homo sapiens) (UniProt O00292); experiment: small molecules binding LEFTY2 protein – biochemical, small-molecule microarray, 635 nm fluorescence scan, primary screen (AID 1110); settings: higher = more signal
# [4] = molecular target: Calmodulin-1 (Homo sapiens) (UniProt P0DP23); experiment: small molecules binding calmodulin-1 with EGTA – biochemical, small-molecule microarray, Cy5-labelled CALM1, profiling panel (AID 1111); settings: Cy5-CALM1 binding fluorescence, higher = more signal;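 note: labelled calmodulin applied in Tris saline Tween buffer holding calcium plus EGTA and DTT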
# [5] = molecular target: Calmodulin-1 (Homo sapiens) (UniProt P0DP23); experiment: small molecules binding Ca-loaded calmodulin-1 – biochemical, small-molecule microarray, Cy5-labelled CALM1, plus calcium, artefact control for SMM control-protein annotation, profiling panel (AID 1112); settings: Cy5-CALM1 binding fluorescence, higher = more signal;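 note: score merges spot fluorescence with signal to noise from triplicate slides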
# [6] = probe aWnt5a binding to arrayed compounds – biochemical, biotinylated probe, 635/667 nm fluorescence, primary screen (AID 1113); settings: small-molecule microarray, higher = more signal;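 note: score merges 667 nm fluorescence intensity with signal-to-noise per printed feature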
# [7] = probe aShh binding to arrayed compounds – biochemical, biotinylated probe, 635/667 nm fluorescence, primary screen (AID 1114); settings: small-molecule microarray, higher = more signal;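 note: probe is biotin-labelled aShh protein from a stem cell growth factor screen; measures binding of labelled protein to compounds printed on the slide; score merges feature fluorescence at 667 nm with signal-to-noise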
# [8] = probe aNog binding to arrayed compounds – biochemical, biotinylated probe, 635/667 nm fluorescence, primary screen (AID 1115); settings: small-molecule microarray, higher = more signal;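 note: probe is biotinylated aNog protein used at 0.15 µg/mL for 1 h at 4 C; z-score combines 667 nm fluorescence of each spot with its signal to noise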
# [9] = molecular target: Torsin-1A-interacting protein 1 (Homo sapiens) (UniProt Q5JTV8); experiment: compound microarray binding of lysate hLAP1 – cell lysate, small-molecule microarray, COS7 lysate, 635/667 nm fluorescence, primary screen (AID 1116); settings: 635 nm fluorescence, higher = more signal
# [10] = molecular target: Alpha-bungarotoxin (Bungarus multicinctus) (UniProt P60615); experiment: compounds binding labelled alpha-BTX control protein – biochemical, small-molecule microarray, Alexa647 label, 635/667 nm fluorescence, artefact control for SMM control protein annotation, profiling panel (AID 1117); settings: alpha-BTX-A647 binding fluorescence, higher = more signal
# Albumin (Bos taurus) = Albumin (Bos taurus) (UniProt P02769); experiment: compounds binding labelled BSA control protein – biochemical, small-molecule microarray, Alexa647 label, 635/667 nm fluorescence, artefact control for SMM control protein annotation, profiling panel (AID 1118); settings: BSA-A647 binding, fluorescence 635 nm, higher = more signal;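 note: score merges 667 nm emission intensity and signal-to-noise per printed compound spot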
# [11] = probe aXIP binding to arrayed compounds – biochemical, NeuroSMM set, 635/667 nm fluorescence, primary screen (AID 1119); settings: small-molecule microarray, higher = more signal, called active from +8 up or from −8 down;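 note: probe is the protein aXip251-270 applied at 1 µg/mL to compound-printed slides; binding of probe to printed compounds measured as 667 nm fluorescence plus signal to noise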
# [12] = probe aNOTCH3 binding on compound microarray – biochemical, small-molecule microarray, 635/667 nm fluorescence, primary screen (AID 1120); settings: higher = more signal;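 note: probe is a biotin-tagged antibody raised against NOTCH3 rather than NOTCH3 protein; score merges spot fluorescence near 667 nm with spot signal to noise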
# [13] = probe aNOTCH2 binding on compound microarray – biochemical, small-molecule microarray, 635/667 nm fluorescence, primary screen (AID 1121); settings: higher = more signal;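 note: score merges feature fluorescence read at 667 nm with its signal to noise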
# [14] = molecular target: Carbonic anhydrase 2 (Homo sapiens) (UniProt P00918); experiment: compounds binding carbonic anhydrase 2 – biochemical, small-molecule microarray, Alexa647-labelled CAII, profiling panel (AID 1122); settings: CAII-A647 binding fluorescence, higher = more signal
# [15] = COS7 lysate on small-molecule microarray, probe aHis, 635 nm (AID 1123); settings: COS7 cell lysate, fluorescence, higher = more signal;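 note: z-score combines 667nm fluorescence intensity with signal-to-noise per printed compound spot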
# [16] = probe aLAP1 signal on lysate-treated microarray – cell lysate, small-molecule microarray, COS7 lysate, primary screen (AID 1124); settings: probe aLAP1, fluorescence, higher = more signal;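 note: lysate comes from COS7 cells expressing LAP1 and is applied at 0.3 µg/mL; score merges spot fluorescence near 667 nm with signal-to-noise over triplicate slides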
# Sam68 (KHDRBS1) = experiment: compounds binding KHDRBS1 protein – biochemical, small-molecule microarray, 635 nm fluorescence, primary screen (AID 1125); settings: higher = more signal;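 note: score merges 667 nm channel intensity with signal to noise over triplicate slides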
# [17] = tested on: Chordin-like protein 2 (CHRDL2); experiment: compounds binding chordin-like 2 – biochemical, small-molecule microarray, 635 nm fluorescence, primary screen (AID 1126); settings: fluorescence 635 nm, higher = more signal;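 note: printed compound slides probed with Chrdl2 protein at 4 µg/mL for 1 h at 4 C; score merges 667 nm emission intensity with signal to noise over three replicate slides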
# [18] = molecular target: Concanavalin-A (Canavalia ensiformis) (UniProt P02866); experiment: compounds binding concanavalin A lectin – biochemical, small-molecule microarray, Alexa647 label, 635 nm, artefact control for SMM control protein annotation, primary screen (AID 1127); settings: ConA-A647 binding fluorescence, higher = more signal;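 note: z combines 667 nm emission intensity with signal-to-noise across three replicate slides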
# Concanavalin-A (Canavalia ensiformis), sequence (P02866 whole entry, looked up): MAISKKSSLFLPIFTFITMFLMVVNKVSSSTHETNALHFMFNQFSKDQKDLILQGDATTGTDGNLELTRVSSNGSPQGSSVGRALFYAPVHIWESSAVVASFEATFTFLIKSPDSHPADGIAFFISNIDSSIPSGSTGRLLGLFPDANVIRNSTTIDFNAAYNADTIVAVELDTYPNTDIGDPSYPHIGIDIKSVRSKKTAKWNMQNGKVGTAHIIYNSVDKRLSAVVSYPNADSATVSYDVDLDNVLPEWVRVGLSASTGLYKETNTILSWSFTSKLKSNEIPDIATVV
# Left-right determination factor 2 (Homo sapiens), sequence (O00292 whole entry, looked up): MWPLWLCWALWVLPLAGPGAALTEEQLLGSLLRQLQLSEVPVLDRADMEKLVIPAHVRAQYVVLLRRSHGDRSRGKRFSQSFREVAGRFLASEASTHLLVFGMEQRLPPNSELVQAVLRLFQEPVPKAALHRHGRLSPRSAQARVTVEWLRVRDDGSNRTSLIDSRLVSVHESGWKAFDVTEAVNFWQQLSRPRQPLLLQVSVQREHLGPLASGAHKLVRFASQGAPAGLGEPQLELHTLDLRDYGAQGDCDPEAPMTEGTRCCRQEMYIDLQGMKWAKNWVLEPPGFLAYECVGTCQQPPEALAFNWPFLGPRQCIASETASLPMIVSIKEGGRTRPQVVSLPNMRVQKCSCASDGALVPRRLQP
# Albumin (Bos taurus), sequence (P02769 whole entry, looked up): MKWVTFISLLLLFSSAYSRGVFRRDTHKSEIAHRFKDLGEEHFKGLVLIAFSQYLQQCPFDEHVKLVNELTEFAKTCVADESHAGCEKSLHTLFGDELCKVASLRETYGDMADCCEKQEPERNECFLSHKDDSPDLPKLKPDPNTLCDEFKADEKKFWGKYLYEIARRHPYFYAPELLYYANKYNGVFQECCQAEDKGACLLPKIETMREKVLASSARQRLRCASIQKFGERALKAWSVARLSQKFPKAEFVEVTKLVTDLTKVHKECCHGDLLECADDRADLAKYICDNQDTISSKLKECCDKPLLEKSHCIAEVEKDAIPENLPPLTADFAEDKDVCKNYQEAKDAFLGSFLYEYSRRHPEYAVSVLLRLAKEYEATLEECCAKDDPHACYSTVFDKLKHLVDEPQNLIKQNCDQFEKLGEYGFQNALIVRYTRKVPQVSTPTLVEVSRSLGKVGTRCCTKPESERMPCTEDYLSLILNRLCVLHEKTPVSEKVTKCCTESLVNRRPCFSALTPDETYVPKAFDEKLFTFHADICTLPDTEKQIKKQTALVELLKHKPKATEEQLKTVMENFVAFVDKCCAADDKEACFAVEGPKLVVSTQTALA
# Torsin-1A-interacting protein 1 (Homo sapiens), sequence (Q5JTV8 whole entry, looked up): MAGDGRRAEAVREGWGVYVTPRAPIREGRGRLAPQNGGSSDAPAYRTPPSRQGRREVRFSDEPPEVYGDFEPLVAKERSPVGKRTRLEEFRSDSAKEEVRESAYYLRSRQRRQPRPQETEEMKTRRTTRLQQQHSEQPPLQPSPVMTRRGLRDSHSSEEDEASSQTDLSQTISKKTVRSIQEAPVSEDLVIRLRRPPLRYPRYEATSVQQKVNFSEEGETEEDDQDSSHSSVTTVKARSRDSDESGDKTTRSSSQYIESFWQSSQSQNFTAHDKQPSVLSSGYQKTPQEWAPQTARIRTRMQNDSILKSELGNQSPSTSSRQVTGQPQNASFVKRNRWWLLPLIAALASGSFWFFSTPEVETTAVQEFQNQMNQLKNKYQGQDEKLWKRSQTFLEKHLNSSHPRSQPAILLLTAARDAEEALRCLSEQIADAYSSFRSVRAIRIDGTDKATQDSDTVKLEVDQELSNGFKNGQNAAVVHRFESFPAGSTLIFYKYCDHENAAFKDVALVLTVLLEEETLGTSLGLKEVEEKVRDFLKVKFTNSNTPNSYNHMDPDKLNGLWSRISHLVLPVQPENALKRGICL
# Alpha-bungarotoxin (Bungarus multicinctus), sequence (P60615 whole entry, looked up): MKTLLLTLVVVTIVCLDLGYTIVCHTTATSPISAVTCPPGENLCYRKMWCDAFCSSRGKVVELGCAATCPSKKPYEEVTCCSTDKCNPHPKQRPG
SMILES,composite z-score [1],z-score [2],composite z-score [3],composite z-score [4],composite z-score [5],composite z-score [6],composite z-score [7],composite z-score [8],composite z-score [9],composite z-score [10],composite z-score (Albumin (Bos taurus)),composite Z-score [11],composite z-score [12],composite z-score [13],composite z-score [14],composite z-score [15],composite z-score [16],composite z-score (Sam68 (KHDRBS1)),composite z-score [17],composite z-score [18]
CC(C)C[C@@H]1NC(=O)[C@@H]2C[C@H](C(=O)NCCCCCCNC(=O)CS)[C@H](c3ccc(O)cc3)N2C1=O,1.48,0.388,0.734,1.06,0.152,-0.0495,-0.0211,0.693,0.469,1.76,-0.025,0.0101 (inactive),0.133,-0.0817,0.706,1.91,0.655,1.28,1.26,0.995
C=CCOC(=O)[C@H]1[C@@H]2C(=O)O[C@@H](c3ccccc3)[C@@H](c3ccccc3)N2[C@@H](c2ccc(OCCOC(=O)[C@H]3C[C@H]4C(=O)NCC(=O)N4[C@H]3c3cccc(OCCO)c3)cc2)[C@]12C(=O)Nc1ccc(I)cc12,1.23,-0.903,0.541,1.05,0.0934,0.0629,0.131,0.131,1.44,1.08,-0.0037,0.642 (inactive),0.138,-0.125,0.567,2.2,0.692,1.29,0.866,1.14
COC(=O)C1(CC(C)C)C=C2C(=C(C)C(=O)C2C)CN1 (stereo not given),-0.412,-1.01,-0.253,0.0595,0.89,0.432,1.79,0.825,0.653,0.096,-0.293,1.64 (inactive),0.786,0.175,0.754,1.63,0.311,-0.0177,0.0633,-0.667
O=C1c2ccccc2[C@@]2(Cc3ccccc3N(CC(F)(F)F)C2=O)[C@H](c2ccc(CO)cc2)N1Cc1ccccc1,-0.143,-1.22,0.2,-0.469,0.457,0.0371,0.0178,-0.238,-0.131,-0.0056,-0.507,-0.207 (inactive),0.0698,-0.219,-0.13,-0.211,0.0163,0.166,0.62,0.0118
CCCCC(=C=CC[C@H](O)c1cccc(OCCO)c1)C[C@H](O)c1cc(Cl)cc(Cl)c1O,1.39,-1.59,-0.0526,0.154,-0.484,-0.096,-0.0626,0.422,0.839,0.645,0.436,0.41 (inactive),-0.0288,-0.143,0.465,0.686,-0.151,1.03,0.0963,1.04
C=C(C(=O)CC[C@@H](OC(=O)c1ccccc1-c1ccccc1C(=O)O)c1ccc(CO)o1)C(C)C,0.476,-1.53,0.367,-0.236,-0.86,-0.118,-0.349,-0.295,1.27,0.101,-0.41,0.0692 (inactive),-0.0858,-0.112,0.75,0.163,0.464,0.754,0.386,0.278
CC[C@@H](O[Si](C#C[Si](C(C)C)(C(C)C)C(C)C)(C(C)C)C(C)C)c1cn(Cc2cccc(Cl)c2)nn1,0.906,-0.959,0.374,0.0371,-0.461,-0.0194,-0.154,-0.124,0.403,0.485,0.0711,-0.0359 (inactive),-0.119,-0.0495,0.226,0.233,0.773,1.04,0.451,0.68
C=C1C(=O)C=C2CN(C(=O)c3ccccc3)[C@@](Cc3ccc(F)cc3)(C(=O)OC)[C@@H]12,1.39,-3.68,-0.406,2.19,1.08,0.177,-0.0626,1.99,0.952,1.85,1.03,0.114 (inactive),0.693,0.009,0.5,2.76,0.942,1.34,-0.775,1.14
CC(C)C[C@H]1NC(=O)CNC(=O)[C@@]23C(=O)N[C@@H](Cc4ccccc4)C2[C@H](C)[C@@]2(C)O[C@H]2C3/C=C/C/C=C\CNC1=O (stereo not given in full),0.0774,0.238,0.715,-0.322,-0.833,-0.169,-0.221,-0.0315,-0.0248,-0.188,0.591,-0.0443 (inactive),-0.0984,-0.133,0.392,0.677,0.248,0.258,0.599,0.0947
O=C1NC(=O)C2C1C=CC(C(O)C(c1ccccc1)c1ccccc1)N2Nc1ccccn1 (stereo not given),-1.31,-0.246,0.702,-0.67,0.295,0.278,-0.119,0.328,1.63,-0.143,0.26,-0.212 (inactive),0.15,0.256,0.809,0.899,0.754,-0.0644,0.691,-0.516
C=CCNC(=O)[C@H]1[C@@H]2C(=O)O[C@@H](c3ccccc3)[C@@H](c3ccccc3)N2[C@@H](c2ccc(O)cc2)[C@]12C(=O)Nc1ccccc12,0.864,-0.462,-0.588,0.51,0.0876,-0.148,-0.0769,-0.0089,1.33,0.269,-0.118,-0.139 (inactive),-0.278,-0.0681,0.331,0.45,0.219,1.07,-0.21,0.872
